Measurements as given in PubChem BioAssay (Tox21).
Records with an inconclusive call do not appear. The source made the active and inactive calls. Unless noted, calls come from the whole dose curve.

Legend:
[1] = qHTS assay to identify small molecule agonists of the vitamin D receptor (VDR) signaling pathway - cell viability counter screen (AID 743224; active = well fitted curve in the direction sought with a large enough effect in the repeat runs; an effect the other way counts as inactive or inconclusive; note: series mostly up to about 63 µM; % is set by controls: 0 for no effect and ±100 for the full control effect; nearly all actives have a fitted effect of over 50% in size)
Procedure, shortened: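 VDR-bla cells were preincubated 4 h at 37C/5% CO2, then exposed to compounds for 16 h. After the 2 h room-temperature bla FRET read, CellTiter-Glo was added to the same wells and luminescence read after 30 min.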

[2] = qHTS assay to identify small molecule antagonists of the vitamin D receptor (VDR) signaling pathway - cell viability counter screen (AID 743225; active = well fitted curve in the direction sought with a large enough effect in the repeat runs; an effect the other way counts as inactive or inconclusive; note: % is set by controls: 0 for no effect and ±100 for the full control effect; nearly all actives have a fitted effect of over 50% in size)
Procedure, shortened: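 Cells (VDR-UAS-bla HEK 293T) are plated, rested 4 h at 37C, dosed with compound and 3 nM final 1-alpha,25-dihydroxy vitamin D3, and incubated 16 h. Viability is taken from CellTiter-Glo luminescence in the reporter wells.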

[3] = qHTS assay to identify small molecule agonists of the NFkB signaling pathway (AID 1159509; active = well fitted curve in the direction sought with a large enough effect in the signal ratio in the repeat runs, not every such curve was filed as active; the % refers to the signal ratio; note: series mostly up to about 61 µM; % is set by controls: 0 for no effect and ±100 for the full control effect)
Procedure, shortened: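 NFkB-bla ME-180 cells carry a beta-lactamase reporter under an NF-kB response element. They were plated overnight, then exposed to compounds for 5 h at 37 C. Read-out is LiveBLAzer FRET after 1.5 hr at room temperature (405 nm excitation; 460/530 nm emission).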

[4] = qHTS assay to identify small molecule agonists of the NFkB signaling pathway - cell viability counter screen (AID 1159515); note: series mostly up to about 61 µM; % is set by controls: 0 for no effect and ±100 for the full control effect; nearly all actives have a fitted effect of over 55% in size
Procedure, shortened: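 NFkB-bla ME-180 cells, 2,000/well, were plated overnight at 37 C, 5% CO2, then exposed to compounds in DMSO for 5 hr. After the bla FRET read, CellTiter-Glo was added to the same wells; luminescence was read after 30 min at room temperature.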

[5] = qHTS assay to identify small molecule agonists of the endoplasmic reticulum stress response signaling pathway (AID 1159516; active = well fitted activation curve with a large enough effect in the signal ratio in the repeat runs, not every such curve was filed as active; the % refers to the signal ratio; note: % is set by controls: 0 for no effect and ±100 for the full control effect)
Procedure, shortened: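 CellSensor ESRE-bla HeLa cells, carrying a beta-lactamase reporter driven by the ER stress response element, were plated overnight and exposed to compounds for 5 hr at 37 C. Reporter activity was read as FRET substrate fluorescence after 2 hr at room temperature.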

[6] = qHTS assay to identify small molecule agonists of the endoplasmic reticulum stress response signaling pathway - cell viability counter screen (AID 1159517); note: series mostly up to about 61 µM; % is set by controls: 0 for no effect and ±100 for the full control effect; nearly all actives have a fitted effect of over 50% in size
Procedure, shortened: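 HeLa cells carrying an ESRE-driven beta-lactamase reporter receive compound for 5 hr at 37 C. Cell viability is then gauged with CellTiter-Glo by luminescence, 30 min at room temperature.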

[7] = qHTS assay to identify small molecule antagonists of the retinoid-related orphan receptor gamma (ROR-gamma) signaling pathway - cell viability counter screen (AID 1159520; active = well fitted curve in the direction sought with a large enough effect in the repeat runs; an effect the other way counts as inactive or inconclusive; note: % is set by controls: 0 for no effect and ±100 for the full control effect; nearly all actives have a fitted effect of over 50% in size)
Procedure, shortened: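 Cytotoxicity was read from cellular ATP (CellTiter-Glo luminescence) after 16 hr at 37 C with 1 uM doxycycline induction. The inducer was added 2 hr after compound transfer to Tet-on ROR gamma CHO cells.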

[8] = target: Nuclear receptor ROR-gamma (Homo sapiens) (UniProt P51449); experiment: qHTS assay to identify small molecule antagonists of the retinoid-related orphan receptor gamma (ROR-gamma) signaling pathway (AID 1159521; active = well fitted curve in the direction sought with a large enough effect in the repeat runs; an effect the other way counts as inactive or inconclusive)
Procedure, shortened: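 RORγ antagonism is scored from reduced reporter luminescence in Tet-on CHO cells. Induction used 1 uM final doxycycline hyclate for 16 h at 37 C, following a 2 h compound exposure.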

[9] = qHTS assay to identify small molecule agonists of the AP-1 signaling pathway - cell viability counter screen (AID 1159525); note: nearly all actives have a fitted effect of over 55% in size
Procedure, shortened: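 Luminescent ATP readout (Cell Titer Glo, 30 min RT), normalised to DMSO and tetra n-octyl ammonium bromide controls. Cells were ME-180 AP-1-bla in 0.5% dialyzed FBS Opti-MEM, with a 5 h, 37 °C compound exposure.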

[10] = qHTS assay to identify small molecule agonists of the AP-1 signaling pathway (AID 1159526); note: % is set by controls: 0 for no effect and ±100 for the full control effect

CC(C)(C)NC[C@H](O)c1ccc(O)cc1Cl
inactive: Potency [1] | Potency [2] | outcome [3] | outcome [4] | outcome [5] | Potency [6] | Potency [7] | Potency [8] | Potency [9] | outcome [10]

CC(C)(C)C(=O)Cl
inactive: Potency [1] | Potency [2] | outcome [3] | outcome [4] | outcome [5] | Potency [6] | Potency [7] | Potency [8] | Potency [9] | outcome [10]

O=C(Cl)C(Cl)Cl
inactive: Potency [1] | Potency [2] | outcome [3] | outcome [4] | outcome [5] | Potency [6] | Potency [7] | Potency [8] | Potency [9] | outcome [10]

Nc1c(Cl)c(F)nc(OCC(=O)O)c1Cl
inactive: Potency [1] | Potency [2] | outcome [3] | outcome [4] | outcome [5] | Potency [6] | Potency [7] | Potency [8] | Potency [9] | outcome [10]

COc1cc(CC(C)N)cc(OC)c1OC (stereo not given)
inactive: Potency [1] | Potency [2] | outcome [3] | outcome [4] | outcome [5] | Potency [6] | Potency [7] | Potency [8] | Potency [9] | outcome [10]

O=C(NC(O)C(Cl)(Cl)Cl)NC(O)C(Cl)(Cl)Cl (stereo not given)
inactive: Potency [1] | Potency [2] | outcome [3] | outcome [4] | outcome [5] | Potency [6] | Potency [7] | Potency [8] | Potency [9] | outcome [10]

CC1=C2[C@H]3OC(=O)[C@@H](C)[C@@H]3CC[C@@]2(C)C=CC1=O
inactive: Potency [1] | Potency [2] | outcome [3] | outcome [4] | outcome [5] | Potency [6] | Potency [7] | Potency [8] | Potency [9] | outcome [10]

CCOC(=O)COc1ccc(Cl)cc1Cl
inactive: Potency [1] | Potency [2] | outcome [3] | outcome [4] | outcome [5] | Potency [6] | Potency [7] | Potency [8] | Potency [9] | outcome [10]

BrCC1CO1 (stereo not given)
inactive: Potency [1] | Potency [2] | outcome [3] | outcome [4] | outcome [5] | Potency [6] | Potency [7] | Potency [8] | Potency [9] | outcome [10]

Clc1nc(Cl)nc(Nc2ccccc2Cl)n1
inactive: Potency [1] | Potency [2] | outcome [3] | outcome [4] | outcome [5] | Potency [6] | Potency [7] | Potency [8] | Potency [9] | outcome [10]

OCC(Cl)CCl (stereo not given)
inactive: Potency [1] | Potency [2] | outcome [3] | outcome [4] | outcome [5] | Potency [6] | Potency [7] | Potency [8] | Potency [9] | outcome [10]

Clc1cc2c(cc1Cl)Oc1cc(Cl)c(Cl)cc1O2
inactive: activity change, negative = cytotoxicity [1] -0.698% [at 0.275 µM] | viability change, negative = cytotoxic [2] 2.97% [at 0.281 µM] | activation [3] -0.0516% [at 0.281 µM] | activity, negative = cytotoxic [4] -0.991% [at 0.281 µM] | activation [5] -5.12% [at 0.281 µM] | activity change, negative = cytotoxicity [6] -1.54% [at 0.281 µM] | activity, negative = cytotoxicity [7] 0.49% [at 0.349 µM] | activity change, negative = inhibition [8] 16.4% [at 0.35 µM] | viability change, negative = cytotoxic [9] -6.16% [at 0.29 µM] | activation [10] 0.434% [at 0.29 µM]

C=C(Cl)CCl
inactive: Potency [1] | Potency [2] | outcome [3] | outcome [4] | outcome [5] | Potency [6] | Potency [7] | Potency [8] | Potency [9] | outcome [10]

CCOC(=O)NC(C)(C)Cc1ccc(Cl)cc1
inactive: Potency [1] | Potency [2] | outcome [3] | outcome [4] | outcome [5] | Potency [6] | Potency [7] | Potency [8] | Potency [9] | outcome [10]

CCC(C(N)=O)N1CCCC1=O (stereo not given)
inactive: Potency [1] | Potency [2] | outcome [3] | outcome [4] | outcome [5] | Potency [6] | Potency [7] | Potency [8] | Potency [9] | outcome [10]

NNCc1ccccc1
inactive: Potency [1] | Potency [2] | outcome [3] | outcome [4] | outcome [5] | Potency [6] | Potency [7] | Potency [8] | Potency [9] | outcome [10]

NNC(N)=O
inactive: Potency [1] | Potency [2] | outcome [3] | outcome [4] | outcome [5] | Potency [6] | Potency [7] | Potency [8] | Potency [9] | outcome [10]

CCc1ccc(C2CCNCC2)cc1
inactive: Potency [1] | Potency [2] | outcome [3] | outcome [4] | outcome [5] | Potency [6] | Potency [7] | Potency [8] | Potency [9] | outcome [10]

CC1NCCOC1c1ccccc1 (stereo not given)
inactive: Potency [1] | Potency [2] | outcome [3] | outcome [4] | outcome [5] | Potency [6] | Potency [7] | Potency [8] | Potency [9] | outcome [10]

CCOC(=O)C(SP(=S)(OC)OC)c1ccccc1 (stereo not given)
inactive: Potency [1] | Potency [2] | outcome [3] | outcome [4] | outcome [5] | Potency [6] | Potency [7] | Potency [8] | Potency [9] | outcome [10]

C1CN2CCC1CC2
inactive: Potency [2] | outcome [3] | outcome [4] | outcome [5] | Potency [6] | Potency [7] | Potency [8] | Potency [9] | outcome [10]

CNC(=O)O/N=C(/CSC)C(C)(C)C
inactive: Potency [2] | outcome [3] | outcome [4] | outcome [5] | Potency [6] | Potency [7] | Potency [8] | Potency [9] | outcome [10]

O=C(O)c1c(Cl)ccc2cc(Cl)cnc12
inactive: Potency [1] | Potency [2] | outcome [3] | outcome [4] | outcome [5] | Potency [6] | Potency [8] | Potency [9] | outcome [10]

C=C(Cl)CSC(=S)N(CC)CC
inactive: Potency [1] | Potency [2] | outcome [3] | outcome [4] | outcome [5] | Potency [6] | Potency [8] | Potency [9] | outcome [10]

CC(Cc1ccccc1)NCCn1cnc2c1c(=O)n(C)c(=O)n2C (stereo not given)
inactive: Potency [1] | Potency [2] | outcome [3] | outcome [4] | outcome [5] | Potency [6] | Potency [8] | Potency [9] | outcome [10]
